Compound activity deposited in PubChem by several laboratories.
Anthrax LF prot: inhibitors of Bacillus anthracis lethal factor protease; P15917; multiplex microsphere protease cleavage assay, LF; inhibition, % at 10 µM; 0.12% of 360,000 active; also: plate controls were buffer without enzyme for full effect and enzyme alone for no effect
SSB-PriA inh: inhibitors of Klebsiella pneumoniae PriA binding to SSB C-terminal tail; AlphaScreen SSBct-PriA binding, biotinylated peptide; inhibition, % at 33 µM; 0.6% of 430,000 active; in the data active = inhibition mostly above about 37%, no sharp cut-off; inactive = mostly below about 20%;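 also: plate controls were negative control peptide for no effect and reference peptide for full effect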
BoNT-A LC inh2: BoNT A light chain protease inhibition; multiplex microsphere protease substrate cleavage, flow cytometry; inhibition, % at 10 µM; 0.17% of 360,000 active; also: plate controls were buffer without enzyme for full effect and enzyme alone for no effect
BoNT-F LC inh: BoNT F light chain protease inhibition | Multiplex microsphere protease cleavage assay, flow cytometry | inhibition, % at 10 µM | 0.22% of 360,000 active | AID 588497; in the data active = inhibition above about 35%, passing the limit was not always enough; inconclusive = no clear call, values can overlap the other calls; also: plate controls were buffer without enzyme for full effect and enzyme alone for no effect
Bead autofluor: counter-screen for toxin protease inhibitors: compound fluorescence. compound autofluorescence counterscreen, microsphere flow cytometry; hits give high values. fluorescence intensity (no concentration beside the values). 3.1% of 360,000 active; in the data active = fluorescence intensity above about 16000; inconclusive = no clear call, values can overlap the other calls
BoNT-A LC CP1: BoNT/A light chain protease inhibition | multiplex microsphere protease assay, flow cytometry | 3% of 720 active | shares compounds with BoNT-F LC inh | inhibition, % at 10 µM | AID 602139; in the data active = inhibition above about 32%
BoNT-F LC CP1: inhibitors of Botulinum neurotoxin F light chain protease; shares compounds with BoNT-F LC inh; multiplex microsphere protease cleavage assay, flow cytometry; inhibition, % at 10 µM; 720 tested, under 10 active; call rule not given here
Anthrax LF CP1: blocks anthrax lethal factor protease | shares compounds with BoNT-F LC inh | multiplex microsphere protease cleavage assay, LF | inhibition, % at 10 µM | 720 tested, under 10 active; call rule not given here
Active calls of the source: *; ? = inconclusive; nt = not tested or not shown. Most compounds without a hit are left out; they make up all but 3.1% or so of the library. Rule as the data show it, unless noted: active = inhibition above about 30%; inconclusive = no clear call, values can overlap the other calls; inactive = below that.

SMILES	Anthrax LF prot	SSB-PriA inh	BoNT-A LC inh2	BoNT-F LC inh	Bead autofluor	BoNT-A LC CP1	BoNT-F LC CP1	Anthrax LF CP1
O=C(O)c1ccc(Cl)c(S(=O)(=O)NCc2cccnc2)c1	-2	7	-1	0	3280	nt	nt	nt
O=C(CSc1nccn1-c1ccc([N+](=O)[O-])cc1)Nc1nccs1	nt	-1	nt	nt	nt	nt	nt	nt
COc1cc2[nH]c(=S)n(-c3ccccc3)c(=O)c2cc1OC	-1	-11	-1	-7	2671	nt	nt	nt
Cc1ccccc1NC(=O)c1cccc(S(=O)(=O)Nc2cccc(C(=O)O)c2)c1	-2	-5	-3	?	3658	-1	-1	-1
CCc1ccc(-c2cc(C(F)(F)F)n3nc(C(=O)Nc4c(C)nn(Cc5ccc(F)cc5)c4C)cc3n2)s1	26	-14	33*	16	8750	2	-6	2
CCCOC1CCCN(Cc2nc(-c3cnccn3)no2)C1 (stereo not given)	-4	4	4	35*	4198	0	-2	1
Oc1cccc(C=NNc2ccccn2)c1	-1	3	0	-11	3728	nt	nt	nt
CC(Sc1nccn1C)C(=O)Nc1ccc(C(N)=O)cc1 (stereo not given)	2	-15	22	39*	?	0	-5	-1
COc1ccc([C@@H](O)[C@@H](N)c2ccccc2)cc1	38*	-7	0	?	3097	0	1	1
COc1ccc(S(=O)(=O)N2CCSC2C)cc1C (stereo not given)	20	-15	-2	44*	3569	-1	-5	-5
Cc1ccccc1NC(=O)c1cccnc1	10	-16	3	66*	3631	0	-1	1
CC12CCC(CC1=O)C2(C)CBr (stereo not given)	nt	-17	nt	nt	nt	nt	nt	nt
CCC(=O)NCc1ccc2[nH]c(C)cc2c1	-4	-8	5	-21	5156	-1	-6	2
CC[C@H](Sc1nc2cc(OC)c(OC)cc2c2nc(CCn3c(C)nc4ccccc43)nn12)C(=O)NC1CCCCC1	nt	-10	nt	nt	nt	nt	nt	nt
Cc1ccc(C)c(Nc2nc(-c3ccncc3)nc3ccccc23)c1	-2	-6	0	42*	3520	-2	0	-3
Cc1nnc(SCc2ccc(F)cc2)s1	-4	-19	1	?	2649	nt	nt	nt
O=[N+]([O-])c1ccc(C2CCCCC2=NOCc2ccc(F)cc2)c([N+](=O)[O-])c1 (stereo not given)	nt	45*	nt	nt	nt	nt	nt	nt
CC(=O)C1C(c2ccc(F)cc2)c2c(noc2C)CC1(C)O (stereo not given)	-6	-10	-3	37*	4546	0	1	3
COc1ccc(-c2noc(CCC(=O)NCCc3ccccc3)n2)cc1	-7	7	-2	-9	3869	nt	nt	nt
COc1ccc(CCCc2nnc(SCC(=O)Nc3nc(C)cs3)n2C)cc1	-17	-4	?	35*	11415	0	-6	-1
CC(=O)N(CCN(C)C)c1nc2c(C)cc(C)cc2s1	nt	-6	nt	nt	nt	nt	nt	nt
CN(C)c1cccc(C(=O)NCCCn2ccc3ccccc32)c1	2	17	-2	0	5879	1	-1	1
COc1ccc(-c2cc(C(F)F)n3ncc(C(=O)N4CCc5ccccc54)c3n2)cc1	0	-6	1	1	2616	nt	nt	nt
COC(=O)c1sccc1S(=O)(=O)N(CC(=O)Nc1cccc(C)c1)c1ccc(C)c(C)c1	nt	-6	nt	nt	nt	nt	nt	nt
O=C(COc1coc(CN2CCc3ccccc32)cc1=O)NCC1CCCO1 (stereo not given)	nt	-14	nt	nt	nt	nt	nt	nt
SMILES	Anthrax LF prot	SSB-PriA inh	BoNT-A LC inh2	BoNT-F LC inh	Bead autofluor	BoNT-A LC CP1	BoNT-F LC CP1	Anthrax LF CP1
CCn1c(=O)n(CC)c2cc(S(N)(=O)=O)c(C)cc21	7	6	8	44*	7485	1	-3	-3
CC(C)N(C)NC(=S)Nc1ccccc1	-1	-1	0	-8	2446	nt	nt	nt
Cn1cccc1/C=N/NC(=O)c1cccs1	-1	nt	-2	-6	6004	nt	nt	nt
CCOC(=O)C1CCN(C(=O)c2ccc3nc(-c4ccc(OC)cc4)c(-c4ccc(OC)cc4)nc3c2)CC1	11	-6	30*	20	5131	12	-2	3
Cc1nn(-c2nnc(NC3CCCCC3)nn2)c(C)c1Br	10	2	35*	8	2147	17	0	14
CCN1C(=O)SC(Nc2ccc(OC)cc2)C1=O (stereo not given)	nt	-2	nt	nt	nt	nt	nt	nt
O=C(CCN1C(=O)/C(=C/c2ccccc2)SC1=S)NNC(=O)c1cccnc1	-1	1	0	2	2471	nt	nt	nt
CN(C)C(=O)c1cn(CCC#N)nc1-c1ccc2ccccc2c1	12	-15	0	52*	3918	-1	-12	0
COc1ccccc1N1CCN(CCNC(=O)CCc2ccccc2)CC1	nt	-32	nt	nt	nt	nt	nt	nt
CC(=NNC(=S)N1CCCCCC1)c1cccc2cccnc12	-9	-6	3	-21	3474	nt	nt	nt
Cc1ccccc1NC(=O)CN(c1ccc(F)cc1)S(C)(=O)=O	-5	-13	0	42*	3419	0	-5	-2
O=C(c1cc([N+](=O)[O-])[nH]n1)N1CCSCC1	6	-11	-3	36*	3833	1	-2	2
Cn1c(Br)nc2c1c(=O)n(Cc1ccccc1)c(=O)n2C	2	-13	-1	?	3893	nt	nt	nt
CCOc1ccc(-c2noc(C3CCN(S(=O)(=O)c4cccs4)CC3)n2)cc1OC	nt	-3	nt	nt	nt	nt	nt	nt
O=C1CC(Nc2ccccc2)C(=O)N1CCc1ccccc1 (stereo not given)	-6	0	0	9	4273	nt	nt	nt
O=[N+]([O-])/C=C/c1cn(Cc2ccc(Cl)cc2)c2ccccc12	21	-7	39*	12	4418	nt	nt	nt
O=C(Nc1ccc(Nc2ccccc2)cc1)c1c(F)c(F)c(F)c(F)c1F	40*	-7	-4	-12	3173	0	-7	1
COc1ccccc1Cn1c(=S)[nH]c2ccc(Br)cc2c1=O	31*	-11	2	-3	3774	-1	-4	-1
O=S(=O)(c1ccccc1)c1cnc(-c2cccnc2)nc1-c1ccc(Cl)cc1Cl	6	-11	1	4	9846	nt	nt	nt
CC(=O)C(Sc1nnc(-c2c[nH]c3ccccc23)n1-c1ccc(F)cc1)C(C)=O	nt	-4	nt	nt	nt	nt	nt	nt
COc1ccc(-c2nnc(SCC(=O)Nc3ccc(C(=O)O)cc3)n2-c2ccc(Cl)cc2)cc1	28	2	0	10	3869	0	0	-2
CN1CCN(c2nc(C(N)=O)cc(-c3ccccc3)n2)CC1	0	-15	0	36*	4065	1	-4	-2
O=C(CN1CCN(c2ccccc2F)CC1)NCc1ccccc1	-11	-7	1	14	3812	nt	nt	nt
CCOC(=O)C(O)(c1ccc(N(CC)S(=O)(=O)c2ccc(C)cc2)cc1)C(F)(F)F (stereo not given)	-1	-36	8	70*	6229	2	-3	-3
